# Rows were chosen to be rich in hits. Some 22% of all compounds tested hit in one or more screens of this group.
# LmPK inh = blocks Leishmania mexicana pyruvate kinase activity. purified LmPK, Kinase-Glo ATP luminescence, 1 h. Potency, µM (doses to about 57.5 µM), for the others: at the top dose activity change, negative = inhibition, usual class: inhibitors. AID 1721. 290,000 compounds, 0.37% hits. Q27686; further: potency means the concentration at half of the fitted maximal effect; on the % scale 0 is the no-effect control and ±100 the full control effect
# Target sequence (Q27686 whole entry, looked up): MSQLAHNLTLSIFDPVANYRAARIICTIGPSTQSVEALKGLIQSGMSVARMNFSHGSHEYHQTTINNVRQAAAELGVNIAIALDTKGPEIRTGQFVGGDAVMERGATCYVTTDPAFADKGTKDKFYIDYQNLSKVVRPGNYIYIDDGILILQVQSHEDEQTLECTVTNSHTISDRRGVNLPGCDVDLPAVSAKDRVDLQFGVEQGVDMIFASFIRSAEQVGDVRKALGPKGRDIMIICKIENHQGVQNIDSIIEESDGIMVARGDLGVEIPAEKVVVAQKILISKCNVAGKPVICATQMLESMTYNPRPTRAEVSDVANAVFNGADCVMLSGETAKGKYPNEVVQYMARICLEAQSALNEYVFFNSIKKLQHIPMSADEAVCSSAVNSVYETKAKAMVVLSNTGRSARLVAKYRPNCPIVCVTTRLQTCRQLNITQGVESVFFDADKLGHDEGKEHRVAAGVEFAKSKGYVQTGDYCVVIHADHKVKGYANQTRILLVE
#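 Screened at intermediate enzyme activity to detect both inhibitors and activators: LmPK at 0.1 nM, with a 0.5 nM enzyme column as activation reference. PEP 0.5 mM, ADP 0.1 mM; ATP detected by luminescence after 1 h.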
# Pf growth 48h = P. falciparum growth inhibition at 48 hours (one generation). 310,000 compounds, 5.9% hits. Potency, µM (series often up to 28.7 µM), inactives show top-dose activity change, negative = inhibition, usual class: inhibitors. P. falciparum luciferase growth in erythrocytes, 48 h; further: potency means the concentration at half of the fitted maximal effect; on the % scale 0 is the no-effect control and ±100 the full control effect
#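 Luciferase-expressing parasites in RBCs, 2% Hct / 0.1% parasitemia final; RPMI 1640 + 0.5% Albumax; 37 C, 5% CO2, one generation; luminescence read-out, lower signal = inhibition.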
# Shiga toxin inh = blocks Shiga toxin action in Vero cells; Vero cells, Shiga toxin protein synthesis inhibition reporter; inhibition, % at 38.7 µM; 290,000 compounds, 9.2% hits; AID 2315; in the data active means inhibition mostly above about 28%, no sharp cut-off; inactive means mostly below about 43%; further: 0% is about no effect
# Cycloheximide cs = counter-screen hit for Shiga toxin inhibitors, cycloheximide; cell reporter, cycloheximide protein synthesis inhibition counterscreen; max response, %; 300,000 compounds, 12% hits; AID 2314; in the data active means max response mostly above about 13%, no sharp cut-off; inactive means mostly below about 14%; further: read at 38.3 µM for the half of the compounds with a filed dose; 0% is about no effect
# Pf growth 96h = inhibits malaria parasite growth, 96 h; P. falciparum luciferase reporter growth, 96 h; Potency, µM (top dose mostly 28.7 µM), for inactives: top-dose activity change, negative = inhibition, hits mostly inhibitors; AID 504834; 320,000 compounds, 6.9% hits; further: potency means the concentration at half of the fitted maximal effect; on the % scale 0 is the no-effect control and ±100 the full control effect
#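 Luminescence readout: decreased luciferase signal marks inhibited growth of reporter-expressing P. falciparum in infected red cells (2% hematocrit, 0.05% parasitemia final), exposed to compound two generations (96 h, 37 C, 5% CO2).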
# Active calls of the source: *; i = inactive; u = inconclusive; x = not tested or not shown; [ ] = another dose, or the depositor's remark. Unless noted, the call rests on the fitted dose curve; in most records, active means well fitted inhibition curve with a large enough effect; inconclusive means small, poorly fitted or top-dose-only effect, or another doubt; inactive means no such curve, though single readings can be large or run the other way.
SMILES,LmPK inh,Pf growth 48h,Shiga toxin inh,Cycloheximide cs,Pf growth 96h
CCOC(=O)c1c(C)n(C)c2ccc(OCC(N)=O)cc12,-1.3%,3.4%,8.8,1.5,10.4µM*
CC1CCCN(S(=O)(=O)c2ccc(NC(=O)CN3C(=O)NC(C)(c4ccccc4)C3=O)cc2)C1 (configuration not stated),x,u,x,x,-22.0%
CCOC(CNC(=O)c1cc2c(=O)n(CC)c3ccccc3c2s1)OCC,-2.5%,3.3%[0.00184 µM],-5.5,-6.0,37.5%
CCCCCCc1cc2cc(S(=O)(=O)c3ccc(Cl)cc3)c(=O)oc2cc1O,1.5%,-25.7%,-11.7,-3.4,15.8%
C[C@]12C=CC(=O)C=C1CC[C@H]1[C@@H]3C[C@@H](O)[C@](O)(C(=O)CO)[C@@]3(C)C[C@H](O)[C@@]12F,6.6%,16.1%,3.3,1.1,-1.1%
O=C(NNC(=S)Nc1ccccc1)NNC(=S)Nc1ccccc1,1.1%,17.7%,5.0,-2.5,23.2%
O=[N+]([O-])c1cc(C(F)(F)F)cc([N+](=O)[O-])c1NCCNC(=S)Nc1cccc(F)c1,9.9%,-15.6%,-4.3,6.4,u
COc1cc(NC(=O)c2ccco2)c(C(=O)OCC(=O)c2c[nH]c3ccccc23)cc1OC,0.8%,4.15µM*,18.1,-0.4,2.33µM*
COc1ccc(C(=O)Nc2cccc(C(C)=O)c2)c(OC)c1OC,-0.1%,x,69.5*,21.7*,29.0%
COc1ccccc1-n1c(-c2cccs2)nc2ccccc2c1=O,-2.8%,u,49.0,13.1,56.7%
Cc1onc(-c2ccccc2Cl)c1C(=O)Oc1cc(N)n(S(=O)(=O)c2ccc(F)cc2)n1,5.0%,5.6%,-17.4,-2.6,u
CC1=C/C(=N\NC(=S)Nc2cccnc2)CC(C)(C)C1,5.5%,u,18.3,10.8,2.94µM*
OCC[C@H]1C[C@H](O)[C@@H](O)[C@@]2(OCCCc3ccccc32)O1,x,u,x,x,59.0%
CC(C)(C)NC(=O)c1ccncc1,6.6%,x,-6.1,-1.9,10.4µM*
Cc1cc(C)cc(NS(=O)(=O)c2ccc(NC(=S)Nc3ccccc3)cc2)c1,-0.2%,-8.4%,-2.4,13.8*,0.0%
Cc1ccnc(N/C=C(\C#N)c2nc(-c3cccc(Br)c3)cs2)c1,5.1%,11.7µM*,22.1,15.5*,2.94µM*
CCC/C(=N/NC(=O)c1cccc(Cl)c1)c1ccccc1,3.1%,23.9%,79.9*,59.3*,-25.9%
Cc1onc(C(=O)NCCc2ccccc2)c1[N+](=O)[O-],-0.4%,13.8%[0.00184 µM],48.1,13.5,22.3%
COc1ccc(N(C(=O)CNC(=O)c2ccco2)C(C(=O)NCC2CCCO2)c2ccccc2)cc1 (configuration not stated),-8.0%,0.1%,-7.3,-6.5,u
NC(=O)NCc1cccs1,-0.2%,7.7%,-10.5,-0.5,8.5%
N#Cc1nc(Nc2cc(F)cc(F)c2)c2ncn(CC(F)F)c2n1,x,u,x,x,0.294µM*
CSc1ccc(-c2nc(O)c3cnccn23)cc1,5.4%,-8.3%,-3.1,-2.3,0.4%
CN1CCc2c(sc(NC(=O)c3ccc(S(=O)(=O)N4CCCC4)cc3)c2C(N)=O)C1,-10.6%,u,-28.2,-1.6,u
COc1ccc(C(=O)NCCc2cn3ccccc3n2)cc1,-2.1%,23.3%,43.1*,17.8,-17.4%
N#Cc1ccc(C23CC4(C2)[C@H](CN(CC2CCCCC2)[C@@H]4c2ccccc2)C3c2ccc(Cl)nc2)cc1 (some centres not stated),3.3%,u,-4.5,-2.7,u
CCCC12CN3CC(C)(CN(C1)C3c1cccs1)C2=O (configuration not stated),2.9%,1.1%,-8.9,-2.1,30.2%
O=C(COc1ccccc1Br)NCc1ccco1,-0.7%,12.7%,45.5,19.5*,-17.9%
CN(C)CCCN(C(=O)c1ccc(S(=O)(=O)N(C)C)cc1)c1nc2cc3c(cc2s1)OCO3,3.3%,u,13.9,8.2,17.9%
COC(=O)c1cc(S(=O)(=O)N2CCN(c3ccc(OC)cc3)CC2)cn1C,-1.4%,-1.2%,11.5,19.3,-1.7%

# Screening results from PubChem BioAssay.
